In PubChem BioAssay AID720540 (National Center for Advancing Translational Sciences (NCATS), 2013):
Screen size: about 1,300 compounds; about 460 (35%) were called active. About 39% were inconclusive and are not listed. Calls come from the whole dose curve; as a rule, active = well fitted inhibition curve with a large enough effect; inconclusive = small, poorly fitted or top-dose-only effect; inactive = flat fitted curve, though single readings scatter. Some of the results follow. Entries that show only a call come without a potency.

Biological target: Protein phosphatase EYA2 (Homo sapiens) (UniProt O00167)
Assay: qHTS for Inhibitors of the Phosphatase Activity of Eya2: Confirmatory Assay for Cherry-picked Compounds; note: nearly all actives have a fitted effect of over 65% in size
Settings: purified EYA2 phosphatase activity, qHTS confirmation; series mostly up to 46.1 µM
In short: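 Eya2 (0.2 uM working solution) preincubated 10 min at room temperature with compound in pH 7.5 HEPES buffer with MgCl2, BSA, DTT. OMFP added (50 uM working solution), 10 min more; fluorescence 485/525 nm, normalized to EGTA and DMSO.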
Potency is the fitted concentration of half-maximal effect.

Sequence of Protein phosphatase EYA2 (Homo sapiens) (O00167 whole entry, looked up): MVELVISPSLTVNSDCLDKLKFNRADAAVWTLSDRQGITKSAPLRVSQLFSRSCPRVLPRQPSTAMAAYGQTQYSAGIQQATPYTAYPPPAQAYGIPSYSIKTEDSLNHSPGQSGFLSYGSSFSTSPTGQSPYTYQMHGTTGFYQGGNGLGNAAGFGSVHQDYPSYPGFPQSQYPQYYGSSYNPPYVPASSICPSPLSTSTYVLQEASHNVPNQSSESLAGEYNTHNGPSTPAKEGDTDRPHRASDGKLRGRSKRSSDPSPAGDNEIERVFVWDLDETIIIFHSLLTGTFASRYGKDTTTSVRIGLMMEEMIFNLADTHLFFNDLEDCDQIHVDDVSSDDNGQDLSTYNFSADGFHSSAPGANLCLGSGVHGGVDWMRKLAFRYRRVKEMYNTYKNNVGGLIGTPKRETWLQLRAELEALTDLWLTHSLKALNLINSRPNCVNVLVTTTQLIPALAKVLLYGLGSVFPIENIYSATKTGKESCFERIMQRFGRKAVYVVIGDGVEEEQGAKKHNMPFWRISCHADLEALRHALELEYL

SMILES	Potency
O=C(O)C(Cc1ccccc1)N1C(=O)/C(=C/C=C/c2ccco2)SC1=S (stereo not given)	6.75 µM (active)
Cc1ccc(N=Cc2cccc(O)c2O)c(C)c1	inactive
CC1(C)CC(=O)c2c(oc3ccc(NS(=O)(=O)c4cccc5cccnc45)cc23)C1	inactive
CS(=O)(=O)c1ccc(-c2nnc(NC(=O)C3=COCCO3)o2)cc1	inactive
CCOc1ccc(Br)cc1S(=O)(=O)NC1CC(C)(C)NC(C)(C)C1	inactive
CCN(CC)C(=O)CC(c1ccc(OC)cc1)c1c(OC)cc(OC)c2ccc(=O)oc12 (stereo not given)	inactive
CN1C(=O)NC(c2ccccc2)(C(F)(F)F)S/C1=C(/C#N)c1nnc(N2CCOCC2)n1-c1ccccc1 (stereo not given)	inactive
CCc1cnc2ccccc2c1/C=C/c1ccc(N(C)C)cc1	7.57 µM (active)
CC1CN(C(=O)c2cc(S(=O)(=O)N(C)c3ccc(F)cc3)ccc2Cl)CC(C)O1 (stereo not given)	inactive
O=C(O)/C=C/C(=O)Nc1ccc2c(c1)C(=O)c1ccccc1C2=O	16.9 µM (active)
Brc1ccc(CSc2ccc3nnc(-c4ccccn4)n3n2)cc1	19 µM (active)
O=C(O)CCc1c2ccc(=O)c(O)c-2oc2c(O)c(O)ccc12	1.69 µM (active)
Oc1c(C(Nc2nc3ccccc3s2)c2ccco2)ccc2cccnc12 (stereo not given)	9.53 µM (active)
Cc1cc(Nc2ccc([N+](=O)[O-])cc2)c2ccccc2n1	inactive
COc1ccccc1C(=O)Nc1c[nH]c(=O)[nH]c1=O	inactive
COc1ccccc1Nc1nc(-c2ccc3c(c2)NC(=O)CO3)cs1	inactive
O=C(O)C1=NN(c2cc(Cl)c(S(=O)(=O)O)cc2Cl)C(=O)C1	8.49 µM (active)
Nc1ccccc1C(=O)NNc1c2ccccc2nc2ccccc12	8.49 µM (active)
O=C(NC1CCCCC1)N1CCN(C2CCCCC2)CC1	inactive
CN(CCCc1cnc[nH]1)C(=S)NCCCN(Cc1ccc(Cl)cc1)c1ccc(Br)cn1	19 µM (active)
Cc1cccn2c(=O)c3cc(S(=O)(=O)c4ccc(F)cc4)c(=N)n(Cc4ccco4)c3nc12	inactive
O=S(=O)(c1ccc(Cl)s1)N1CCc2ccccc2C1	inactive
Cc1nc(-n2[nH]c3c(c2=O)CCCC3)[nH]c(=O)c1Cc1ccccc1	19 µM (active)
O=C(CSc1ccc2nnc(-c3ccccn3)n2n1)Nc1ccccc1C(F)(F)F	19 µM (active)

SMILES	Potency
O=c1c2ccccc2c(C=Nc2cccc(S(=O)(=O)NC3=NCCCCC3)c2)c(O)n1Cc1ccccc1	inactive
COC(=O)c1ccc(C23CC4(C2)[C@H](CN(CC2CCCCC2)[C@@H]4c2ccccc2)C3c2ccc(Cl)nc2)cc1 (stereo not given in full)	inactive
O=C(CSc1ccc(-c2ccccn2)nn1)N1CCCC1	12 µM (active)
CCOc1cc(C=NNC(=O)c2cccc(S(=O)(=O)N3CCCC3)c2)ccc1O	6.01 µM (active)
Cc1cnc2c(C)cccc2c1/C=C/c1ccc(N(C)C)cc1	6.01 µM (active)
CN(C)c1ccc(-c2ccnc3c2CC(C)(C(=O)NCCC(F)(F)F)O3)cc1 (stereo not given)	inactive
CCOc1ccc(/C=C2\SC(=S)N(CCC(=O)Nc3ccc(C(=O)O)cc3)C2=O)cc1	19 µM (active)
O=S(=O)(c1cc(O)ccc1O)c1cccc2c(S(=O)(=O)c3cc(O)ccc3O)cccc12	15.1 µM (active)
Cc1ccccc1-c1cnc(C(O)c2c(C)cccc2C)[nH]1 (stereo not given)	inactive
CCc1c(C)nc(Nc2nc(C)c3ccc(OC)cc3n2)[nH]c1=O	3.79 µM (active)
CSc1nc(NCCOCCO)c2sc3nc(-c4ccco4)c4c(c3c2n1)CCC4	7.57 µM (active)
Cc1ccc(C(=O)Oc2cc(C)n(C)c(=O)c2)cc1	1.51 µM (active)
Cc1cc(C)n2nc(SCCOc3ccccc3F)nc2n1	15.1 µM (active)
Cc1cc2nc(/N=C(\N)NC(=O)N3c4ccccc4Sc4ccccc43)nc(C)c2cc1C	inactive
CCOC(=O)c1ccc(NC(=O)c2nc[nH]c2C(=O)N[C@@H](Cc2ccccc2)C(=O)OC(C)(C)C)cc1	inactive
O=C(O)c1ccc2c(=O)n3cc(C(=O)c4ccccc4O)cc(Cl)c3nc2c1	15.1 µM (active)
CN(C)S(=O)(=O)n1cnc2ccccc21	inactive
COC(=O)c1c(C)[nH]c(C(=O)C(C)OC(=O)C2CC(=O)N(c3ccc(C)cc3)C2)c1C (stereo not given)	inactive
COc1cc(NC(=O)c2cccs2)c(OC)cc1NC(=O)Nc1ccc(F)cc1	inactive
O=c1c2ccccc2nnn1CSc1nnc(C2COc3ccccc3O2)n1-c1ccccc1 (stereo not given)	inactive
O=C(CNC(=O)c1[nH]cnc1C(=O)N[C@@H](Cc1ccccc1)C(=O)OCc1ccccc1)OCc1ccccc1	inactive
CCC(=O)Nc1nc2c(OC)ccc(OC)c2s1	inactive
O=c1[nH]c(=O)n(C2C[C@H](O)[C@@H](CO)O2)cc1C(F)(F)F (stereo not given in full)	inactive
COc1ccc(C(=O)Nc2nc(-c3ccccn3)cs2)cc1S(=O)(=O)N1CCOCC1	1.51 µM (active)

SMILES	Potency
COc1cc(C(=O)Nc2scc(-c3ccc(Br)cc3)c2C(=O)O)cc(OC)c1OC	19 µM (active)
O=c1[nH]c(/C=C\c2ccc(O)cc2)nc(O)c1[N+](=O)[O-]	inactive
CCOc1ccc(NC(=O)C2CC(=O)N(CCc3ccc(OC)c(OC)c3)C2)cc1OCC (stereo not given)	12 µM (active)
O=C(Nc1ncc(Cc2ccccc2Cl)s1)c1ccc(-c2cccc([N+](=O)[O-])c2)o1	inactive
CCC(=O)c1cn(CC(=O)Nc2c(C)cccc2C)c2ccccc12	inactive
CN(C)c1ccc(C(=C2C=CC(=[N+](C)C)C=C2)c2c(O)c(S(=O)(=O)[O-])cc3cc(S(=O)(=O)O)ccc23)cc1	7.57 µM (active)
OC(COc1ccc2cc(Br)ccc2c1)Cn1ccnc1 (stereo not given)	inactive
COc1ccc([C@H]2CC(=O)C=C(c3ccnc4ccc(Cl)cc34)C2)cc1	inactive
CCOC(=O)Cc1nnc(NC(=O)C(CC)Sc2nnc3c4ccccc4n(C)c3n2)s1 (stereo not given)	16.9 µM (active)
CCCc1cc(=O)[nH]c(SCC(=O)Nc2ccc(C)cc2)n1	inactive
CCCSC1=N/C(=C\C=C\c2ccco2)C(=O)S1	9.53 µM (active)
O=C(Cn1c(C(=O)N2CCc3ccccc3C2)cc2sccc21)c1ccccc1	inactive
COc1cc(/C=C2\C(C)=C(C#N)c3nc(N)c(C#N)c(C)c32)ccc1OCC(=O)O	16.9 µM (active)
CCc1ccc2[nH]c3nc(SCC(=O)NCC4CCCO4)nnc3c2c1 (stereo not given)	6.01 µM (active)
CCOc1cccc(CN2CCC(CCC(=O)NC3CC3)CC2)c1O	inactive
O=C(/C=C/c1ccccc1)Oc1ccc(C(=S)N2CCOCC2)cc1	1.51 µM (active)
CC1C=CCC2C(=O)N(c3ccc(OC(=O)c4ccco4)cc3)C(=O)C12 (stereo not given)	7.57 µM (active)
CC1CCCN(c2ccc3nc4ccccc4c(=O)n3n2)C1 (stereo not given)	13.5 µM (active)
COC(=O)c1cc2c(ccc3ccccc32)oc1=O	7.57 µM (active)
COc1cc(/C=C2/C=Cc3ccccc32)ccc1N(C)C	6.75 µM (active)
COc1ccc(F)cc1-c1cc(NC=O)c2ncc(-c3cccc(C(F)(F)F)c3)n2c1	inactive
COc1ccc(N(CC(=O)Nc2cccc(C(C)=O)c2)S(=O)(=O)c2ccc(NC(C)=O)cc2)cc1	inactive
COc1ccc(Nc2nc(-c3c(C)nc4ncccn34)cs2)cc1	3.38 µM (active)
C[C@@H](NC(=O)c1nc[nH]c1C(=O)N[C@@H](Cc1ccccc1)C(=O)OC(C)(C)C)c1ccccc1	inactive

SMILES	Potency
COc1ccc(-n2c(SCC(=O)Nc3cc(C(=O)O)ccc3C)nc3ccccc3c2=O)cc1Cl	8.49 µM (active)
CN1C(=O)/C(=C2\SC(=S)N(NC(=O)c3cccnc3)C2=O)c2ccccc21	9.53 µM (active)
Cc1cc(C)c(NC(=O)CSc2ccc(-c3ccccn3)nn2)c(C)c1	6.75 µM (active)
Oc1c(Cl)cc(CN2CCOCC2)c2cccnc12	0.478 µM (active)
O=C(Cn1c(S(=O)(=O)Cc2ccccc2)nc2ccccc21)N1CCCCC1	inactive
OC(c1ccc(Cl)cc1)c1nccc2ccccc12 (stereo not given)	inactive
O=C(CC(=O)c1c(F)cccc1Cl)c1ccccc1O	inactive
COc1ccc(Nc2nc(N)nc(CSC(=S)N3CCCCC3)n2)cc1	inactive
S=C(NCCCc1cnc[nH]1)NCCCN(Cc1ccc(Cl)cc1)c1ccc(-c2ccccc2)cn1	16.9 µM (active)
O=C(NCc1ccc2c3c(cccc13)C(=O)N2)c1cccs1	inactive
Cc1cc(NC(=O)c2cccs2)cc(-c2nc3ncccc3o2)c1O	inactive
Cn1c(N)c(C(=O)CSc2nnc(NC3CCCCC3)s2)c(=O)n(C)c1=O	inactive
COc1ccc(Oc2nc(-c3ccccn3)ncc2OC)cc1	19 µM (active)
COc1cc(N(C)C)ccc1/C=C1\C=Cc2ccccc21	7.57 µM (active)
CCCC(=O)NC(=S)Nc1sc2c(c1C(N)=O)CCC2	inactive
CCSc1nc2ccccc2n1C(=O)c1ccc(S(=O)(=O)N2CCCCC2)cc1	inactive
COc1cc2nc(/C=C/c3ccc(N(C)C)cc3)sc2cc1SC	19 µM (active)
Cc1nnc2sc(SCC(=O)Nc3ccc(Br)cc3)nn2c1=O	4.78 µM (active)
O=S(=O)(c1ccccc1)[C@@]1(c2ccccc2)C[C@@H]2ON=C(c3cccc(-c4ccccc4)c3)[C@@H]2C1	inactive
Cc1ccc(Nc2nnc(SCC(=O)c3c(N)n(C4CC4)c(=O)[nH]c3=O)s2)cc1C	inactive
COc1cc(OC)c(OC)cc1/C=C/c1nccc2ccccc12	7.57 µM (active)
Cc1ccccc1C(=O)NC(=S)Nc1ccccc1N1CCCC1	13.5 µM (active)
O=C1/C(=C/c2ccco2)SC(=S)N1c1cccnc1	12 µM (active)
